Screens from PubChem BioAssay.
SIAE inh: blocks human sialic acid acetylesterase | Q9HAT2 | SIAE FP-Rh probe binding, fluorescence polarization | inhibition, % at 9.66 µM | 370,000 tested, 0.69% active;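 active = inhibition above a cutoff: mean of compounds within the control limits plus 3 SD of those, cut at about 17% in these data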
TCR-CD3 inh: inhibitors of human TCR-CD3 interaction. TAMRA-labeled TCR probe fluorescence, biochemical. AID 651800. 360,000 tested, 0.37% active. inhibition, % at 9.4 µM; in the data active = inhibition above about 19%;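 also: recombinant mutant TCR 2C K166C tagged with TAMRA read by polarization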
Fam108B counter: Fam108B inhibition, counter-screen for RBBP9 inhibitors | recombinant Fam108B, FP-Rh probe fluorescence polarization | inhibition, % at 9.51 µM | 300,000 tested, 0.33% active;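 active = inhibition above the screen mean inhibition plus 3 SD, computed separately per campaign, cut at about 18% in these data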;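 also: inhibitors lower polarization as less probe binds the enzyme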
PRMT1 inh: blocks human protein arginine methyltransferase 1. Q99873. recombinant PRMT1, activity-based probe fluorescence polarization. inhibition, % at 2.79 µM. 370,000 tested, 1.3% active. AID 652257;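 active = inhibition above about 21% made by adding two undisclosed values, limit read from the data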
PME-1 inh: PME-1 (human) inhibition | Q9Y570 | recombinant PME-1, FP-Rh probe fluorescence polarization | inhibition, % at 5.9 µM | 320,000 tested, 0.53% active | AID 2130;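 active = inhibition above the campaign mean of all compounds plus 3 SD, cut at about 26% in these data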;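 also: competitive labeling of PME-1 active site by serine hydrolase directed probe; inhibitors block probe labeling so polarization falls and inhibition rises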
PAD4 FP inh: blocks human protein arginine deiminase 4; 330,000 tested, 0.41% active; inhibition, % at 6.36 µM; Q9UM07; recombinant PAD4, RCA probe fluorescence polarization;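 active = percent inhibition above a cutoff equal to the mean of all tested compounds plus 3 SD, cut at about 15% in these data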
Target sequence (Q9UM07 whole entry, looked up): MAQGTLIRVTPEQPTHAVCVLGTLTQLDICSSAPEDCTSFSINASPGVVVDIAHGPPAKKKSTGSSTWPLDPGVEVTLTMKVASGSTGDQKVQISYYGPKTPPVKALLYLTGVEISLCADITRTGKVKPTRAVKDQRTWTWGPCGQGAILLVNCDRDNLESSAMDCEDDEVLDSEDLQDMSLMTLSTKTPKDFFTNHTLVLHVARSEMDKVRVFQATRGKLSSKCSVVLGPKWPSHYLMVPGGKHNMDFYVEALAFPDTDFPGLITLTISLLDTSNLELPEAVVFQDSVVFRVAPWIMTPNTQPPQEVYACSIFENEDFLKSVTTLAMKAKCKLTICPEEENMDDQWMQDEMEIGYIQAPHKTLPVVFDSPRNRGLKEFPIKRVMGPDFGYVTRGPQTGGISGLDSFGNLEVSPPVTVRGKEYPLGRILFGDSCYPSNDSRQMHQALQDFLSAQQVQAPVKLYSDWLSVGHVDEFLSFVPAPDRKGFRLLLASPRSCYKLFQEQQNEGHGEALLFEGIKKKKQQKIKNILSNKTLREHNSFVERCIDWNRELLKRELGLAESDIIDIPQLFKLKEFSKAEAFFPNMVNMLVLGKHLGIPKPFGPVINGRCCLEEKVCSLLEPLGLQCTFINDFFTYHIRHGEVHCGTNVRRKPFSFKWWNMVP
PRMT1 confirm: PRMT1 (human) inhibition, FP confirmation; recombinant His-PRMT1, activity-based probe fluorescence polarization; 3,300 tested, 42% active; shares compounds with PRMT1 inh; inhibition, % at 2.79 µM;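 active = mean inhibition across replicates above the hit cutoff derived for the earlier primary screen, cut at about 22% in these data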
Hits are given with their value; i = inactive; nt = no result given. Sampled rows, rich in hits. Any-hit rate of the full collection: about 2.6%.

SMILES	SIAE inh	TCR-CD3 inh	Fam108B counter	PRMT1 inh	PME-1 inh	PAD4 FP inh	PRMT1 confirm
CCN(CC)c1ccc(/C=C(/C#N)c2nc3ccc(C)cc3[nH]2)c(OC(C)C)c1	i	i	i	48	i	i	53
CCOC(=O)C1=C(C)NC(=S)NC1c1ccc(-c2ccc(Cl)cc2)o1 (centres undefined)	i	i	i	42	i	i	i
Cc1ccc(NS(=O)(=O)c2ccc3c(c2)n(C)c(=O)n3C)cc1C	i	i	i	25	i	i	i
S=c1[nH]nc(-c2ccc(Cl)cc2)n1/N=C/C=C/c1ccco1	i	i	i	31	i	i	i
C/C(=N\NC(=O)c1ccc(N2CCCC2=O)cc1)c1ccccc1	i	i	i	i	i	i	nt
Cc1ccc(Cn2c(SCCN3CCCCC3)nc3c2c(=O)[nH]c(=O)n3C)cc1	i	i	i	33.1	i	i	46.0
Cc1cccc(-c2cccc3c4c([nH]c23)[C@@H]2C[C@H]3[C@@H](C(=O)N2CC4)[C@H](C)ON3C)c1	i	nt	nt	i	nt	nt	nt
Nc1c(C(=O)Nc2ccccc2)sc2nc(N3CCOCC3)c3c(c12)CCCC3	i	i	nt	35	nt	nt	i
CCCCN1C(=O)CC(SC2CC(=O)N(CCCC)C2=O)C1=O (centres undefined)	i	i	nt	57.4	nt	nt	i
Nc1c(C(=O)Nc2ccc(Cl)cc2)sc2nc(N3CCOCC3)c3c(c12)CCCC3	i	i	i	30	i	i	46
NS(=O)(=O)c1ccc(NCc2cnc3ccccc3n2)cc1	i	i	nt	i	nt	nt	nt
CCOc1ccc(NS(=O)(=O)c2ccc(N)cc2)cc1	i	i	i	i	i	i	nt
Cc1c(C(=O)N/N=C/c2ccccc2Cl)[nH][nH]c1=O	i	nt	nt	i	nt	nt	nt
COC(=O)[C@]12C[C@H](CC(=O)N3CCN(C(=O)c4ccco4)CC3)C(=O)N(CCc3ccc(OC)c(OC)c3)C1=C[C@H](C1CCCC1)O[C@@H]2C	i	nt	nt	i	nt	nt	nt
Clc1ccc(-c2nnc(SCc3cccc4ccccc34)n2-c2ccc(Cl)cc2)cc1	i	nt	nt	i	nt	nt	nt
O=C(N[C@H]1C[C@@H]2O[C@@H](CO)CC[C@@H]2O[C@@H]1CCc1ccc(-c2cccnc2)cc1)c1cccc(F)c1	i	nt	nt	i	nt	nt	nt
CC(C)C1N=C2c3ccccc3N=C(SCC(=O)NCCc3ccc(S(N)(=O)=O)cc3)N2C1=O (centres undefined)	i	i	i	i	i	i	nt
CC(C)N(C(=O)[C@H]1C[C@H](CC(=O)NCCc2ccccn2)C(=O)N2CCc3c([nH]c4cc(-c5ccco5)ccc34)[C@]12C)C(C)C	i	i	nt	40	nt	i	i
CCC(C(=O)NCCCc1ccccc1)c1ccccc1 (centres undefined)	i	i	i	i	i	i	nt
C=Cc1ccc2c(c1)N(C)C(=C)S2	i	i	i	81.0	i	i	60.8
COC1=C(OC)C(=O)C(Sc2ccc3ccccc3c2)=CC1=O	i	i	nt	94.6	nt	nt	93.7
N#Cc1c(SCC(=O)Nc2ccccc2C(F)(F)F)sc2c(O)cc(=O)[nH]c12	i	i	i	31.2	i	i	i
COc1ccc(-n2c(SCC(=O)Nc3ccc(Cl)cc3)nc(O)c(Cc3ccccc3)c2=O)cc1	i	i	i	34	i	i	32
CC(=O)Nc1ccc(S(=O)(=O)Nc2cccc3[nH]ncc23)cc1	i	i	i	i	i	i	nt
C[C@H]1COc2cc(F)ccc2S(=O)(=O)N1C	i	nt	nt	i	nt	nt	nt
SMILES	SIAE inh	TCR-CD3 inh	Fam108B counter	PRMT1 inh	PME-1 inh	PAD4 FP inh	PRMT1 confirm
O=C(CCCN1C(=O)/C(=C/c2ccco2)SC1=S)Nc1cccc(C(=O)O)c1	i	i	i	32.7	i	i	i
CN1CCC(N[C@@H](Cc2ccccc2)C(=O)NCC(c2ccccc2)c2ccccc2)(C(=O)NC2CCCCC2)CC1	i	nt	nt	i	nt	nt	nt
COc1ccc(CCN(/C=C2\Sc3ccccc3C2=O)C(C)=O)cc1OC	i	i	i	67	i	i	45
CCOC(=O)c1ccc(N/C=C\C(=O)c2cccc(OC)c2)cc1	i	i	i	i	i	i	nt
CC(C)(C)c1nnc(SCC(=O)c2ccccc2)n(N)c1=O	i	i	i	75	i	i	57
COC(=O)[C@]12C[C@H](CC(=O)NCc3cccc4ccccc34)C(=O)N(Cc3cccc4ccccc34)C1=C[C@H](C1CCCC1)O[C@@H]2C	i	nt	nt	i	nt	nt	nt
Cc1ccc(/C=C2/C(=O)c3ccc(C(=O)O)cc3C2=O)o1	i	i	nt	40.6	nt	nt	39.4
COc1ccc(N2C(=O)CC(Sc3n[nH]c(-c4cccc(C)c4)n3)C2=O)cc1 (centres undefined)	i	i	i	44	i	i	60
O=C(Nc1ccccc1)Nc1cc(S(=O)(=O)N2CCOCC2)ccc1N1CCCC1	i	i	i	29	i	i	i
COC(=O)[C@]12C[C@H](CC(=O)N3CCSCC3)C(=O)N(Cc3ccc(Cl)cc3Cl)C1=C[C@H](COCc1ccccc1)O[C@@H]2C	i	nt	nt	i	nt	nt	nt
CC1(C)CC2C1CCC1(O)CC2(C)CCC1N(O)c1ccc(C(=O)NCCO)cn1 (centres undefined)	i	i	nt	28	i	i	i
CC(=O)Nc1ccc(SC[C@H](Cc2ccccc2)N2CCN(CC(C)C)CCC2=O)cc1	i	i	i	i	i	i	nt
CCOc1ccccc1NC(=O)CSc1ccc(-c2ccco2)nn1	i	i	i	25.1	i	i	48.4
Cn1c(=O)[nH]c(=O)c2c1nc(SCCN1CCCCC1)n2CCCc1ccccc1	i	i	i	57.2	i	i	45.5
CN1CCC(=C2c3ccccc3C(O)c3ccccc32)CC1 (centres undefined)	i	i	i	i	i	i	nt
COc1cccc(NC(=O)c2sc3nc(N4CCOCC4)c4c(c3c2N)CCCC4)c1	i	i	i	32	i	i	i
CC(=O)OCC1=C(C(=O)O)N2C(=O)[C@@H](NC(=O)CSc3ccncc3)[C@H]2SC1	i	i	nt	i	nt	nt	nt
Cc1ccc(SC[C@H](C)CN2CC[C@H](C)CCC2=O)cc1	i	i	i	i	i	i	nt
Cc1ccc(NC(=O)c2sc3nc(N4CCOCC4)c4c(c3c2N)CCCC4)cc1	i	i	nt	27	nt	nt	i
O=C(CSc1nnc(-c2ccccc2F)n1-c1ccccc1)c1ccc2ccccc2c1	i	nt	nt	i	nt	nt	nt
CCC(=O)Nc1nc(C)c(-c2csc(Nc3cccc(O)c3)n2)s1	i	i	i	48.9	30.1	i	i
O=C(Nc1ccc(F)cc1)OCCN1CCCC12CCC(c1ccccc1)CC2 (centres undefined)	i	nt	nt	i	nt	nt	nt
CCN1C(=O)CC(SC2CC(=O)N(CC)C2=O)C1=O (centres undefined)	i	i	nt	33.0	nt	nt	26.6
Cc1ccc(CNS(=O)(=O)c2cc(F)ccc2CN2C(=O)c3cccnc3C2=O)o1	i	i	i	25.0	i	i	i
COc1ccc(NC(=S)Nc2ccc3cn[nH]c3c2)cc1	i	i	i	i	i	i	nt
COc1cc(NC(=O)C(OC(=O)CNC(=O)c2ccccc2)c2ccccc2)cc(C(F)(F)F)c1 (centres undefined)	i	nt	nt	i	nt	nt	nt
O=C(Nc1ccc(S(=O)(=O)NC2=NCCCCC2)cc1)c1cccs1	i	i	nt	69.8	nt	i	i
Cc1cc(/C=C(\C#N)c2nc3ccccc3[nH]2)c(C)n1C	i	i	i	28.1	i	i	i
S=c1[nH]c(-c2ccccc2)cs1	i	i	i	30.1	i	i	i
